High-throughput results from PubChem.
Shown are actives, neighbours in structure and some others; about 11% of the full set was active somewhere.
PNC assembly inh: perinucleolar compartment assembly inhibition. PC3M PTB-GFP, PNC prevalence imaging, 16 h; hits give low values. activity change (PNC), negative = inhibition, % at 10 µM. 3.1% of 140,000 active;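 active = readout at or below -70, meaning at least 70% loss of cells showing the perinucleolar compartment, a nuclear body marking cancer cells; inconclusive = readout between -30 and a set limit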;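 also: plate controls were DMSO wells for no effect and camptothecin positive control wells for full effect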
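PC3M cells stably expressing PTB-GFP, 750–1000 cells/well, treated 16 h at 37 °C with compound (23 nl of library stock), in duplicate. After paraformaldehyde fixation and Hoechst stain, imaged at 20x; PNC prevalence scored by image analysis.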
HPGD inh: inhibitors of human 15-hydroxyprostaglandin dehydrogenase (HPGD). Potency, µM, inactives show top-dose activity change, negative = inhibition, usual class: inhibitors. purified HPGD, NADH fluorescence kinetic, PGE2 substrate. 4.3% of 150,000 active. P15428; also: potency is read from the fitted curve at half-maximal effect
Target sequence (P15428 whole entry, looked up): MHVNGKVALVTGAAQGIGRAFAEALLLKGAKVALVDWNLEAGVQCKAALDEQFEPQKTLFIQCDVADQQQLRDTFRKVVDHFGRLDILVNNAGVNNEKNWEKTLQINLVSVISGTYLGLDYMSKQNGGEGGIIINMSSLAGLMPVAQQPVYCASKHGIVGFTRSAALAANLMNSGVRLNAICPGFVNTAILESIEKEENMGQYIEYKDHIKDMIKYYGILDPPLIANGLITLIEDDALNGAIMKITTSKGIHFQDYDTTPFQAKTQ
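20 nM HPGD preincubated 15 min at room temperature with compound in 50 mM Tris-HCl pH 8, 0.01% Tween 20. Started with 1 mM NAD+ and 30 uM prostaglandin E2; NADH fluorescence (360/450 nm) read 5 times over 30-s intervals, last minus first.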
ALDH1A1 block: blocks purified human ALDH1A1 activity; P00352; Purified ALDH1A1, NADH fluorescence, propionaldehyde substrate; Potency, µM (doses to about 75.3 µM), for the others: at the top dose activity, negative = inhibition, actives largely listed as inhibitors; 7.3% of 220,000 active; AID 1030;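 also: potency is read from the fitted curve at half-maximal effect; plate controls were no enzyme wells and a reference inhibitor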
An asterisk follows results filed as active; [ ] = remark or other dose. Unless noted, calls follow the shape of the dose curve; as a rule, active = well fitted inhibition curve with a large enough effect (not every such curve was filed as active); inconclusive = small, poorly fitted or top-dose-only effect, or another doubt; inactive = no such curve, though single readings can be large or run the other way. Unless noted, % is scaled to controls: 0 for no effect and ±100 for the full control effect.

O=Cc1cc2ccccc2nc1SCc1ccc(Cl)cc1 was read as PNC assembly inh -14, HPGD inh -24% and ALDH1A1 block -9%.
CCOc1ccc(-n2nc(C(=O)N3CCN(CC)CC3)c3ccccc3c2=O)cc1 was read as PNC assembly inh -86*, HPGD inh -20% and ALDH1A1 block 15%.
For O=C(COC(=O)[C@H](Cc1ccccc1)NS(=O)(=O)c1ccccc1F)NC1CCCCC1 the results were PNC assembly inh inconclusive, HPGD inh -10% and ALDH1A1 block inconclusive.
`CC(=O)OC1CC2C(C)(C)C(=O)C=C[C@]2(C)C2CC[C@@]3(C)C(c4ccoc4)OC(=O)C4O[C@@]43[C@]12C` (some centres undefined) gave HPGD inh -1% and ALDH1A1 block -2%.
For Cc1c(NC2=C(Cl)C(=O)N(c3ccccc3Cl)C2=O)c(=O)n(-c2ccccc2)n1C the results were PNC assembly inh 17, HPGD inh -8% and ALDH1A1 block 35µM*.
Screening Cc1c(O)nc(SCC(=O)Nc2ccc3c4c(cccc24)CC3)n(-c2ccccc2)c1=O returned PNC assembly inh -113*, HPGD inh -9% and ALDH1A1 block inconclusive.
`Cc1cc(C(C#N)c2ccccc2)n2ncnc2n1` (centres undefined) gave PNC assembly inh -21, HPGD inh -7% and ALDH1A1 block inconclusive.
`Cn1ccc2c([N+](=O)[O-])cccc2c1=O` gave ALDH1A1 block -10%.
`CC(C)(CCl)C(=O)Nc1ccnc(-c2ccncc2)n1` gave ALDH1A1 block 2%.
For CCOC(=O)c1sc(NC(=S)NC(=O)c2ccccc2)nc1C the results were ALDH1A1 block -8%.
CC(NCC(O)COCCC12CC3CC(CC(C3)C1)C2)c1ccccc1 (centres undefined) was read as ALDH1A1 block -6%.
For CCOc1ccc(NC(=O)C2CC(=O)N3CCCN=C3S2)cc1 (centres undefined) the results were PNC assembly inh 18, HPGD inh 1% and ALDH1A1 block 14µM*.
For COc1ccc(/C=N/NC(=S)SC)cc1OC the results were ALDH1A1 block 10µM*.
For O=C(NNC(=O)c1ccccc1O)c1ccco1 the results were ALDH1A1 block 9%.
For CCOC(=O)C1C(=O)C=C(c2ccc(Br)cc2)CC1c1ccco1 (centres undefined) the results were PNC assembly inh -7, HPGD inh -14% and ALDH1A1 block 16µM*.
O=C(CSc1ncnc2ccccc12)N1CCCC1 was read as PNC assembly inh -8, HPGD inh -17% and ALDH1A1 block -6%.
For COc1ccc(C(=O)C2CCCN(C3Cc4ccccc4C3)C2)c(OC)c1 (centres undefined) the results were ALDH1A1 block -6%.
Screening Cc1ccc(C)c(NC(=O)CNS(=O)(=O)c2ccccc2)c1 returned PNC assembly inh -80*, HPGD inh -4% and ALDH1A1 block -1%.
Screening O=C(CSc1nc2ccccc2o1)c1cc2ccccc2oc1=O returned PNC assembly inh -19, HPGD inh -6% and ALDH1A1 block -4%.
`O=C(NNC(=S)NCc1ccc(Cl)cc1)c1ccc(Br)o1` gave ALDH1A1 block -1%.
CC(C)c1ccc(NC(=O)C(c2ccccc2)N(C)C(=O)c2cnccn2)cc1 (centres undefined) was read as ALDH1A1 block 10µM*.
For CCOC(=O)N1CCN(C(=O)CN(c2cccc(C)c2)S(=O)(=O)c2ccc(C)cc2)CC1 the results were PNC assembly inh 54, HPGD inh -3% and ALDH1A1 block inconclusive.
Screening COc1cc(C2NC(=S)NC(C)=C2C(=O)Nc2ccc(C)cc2)ccc1O (centres undefined) returned ALDH1A1 block -2%.
Screening Cc1sc(-n2c(C)ccc2C)c(C#N)c1C returned PNC assembly inh 17, HPGD inh 18µM* and ALDH1A1 block 22µM*.
Screening CN(CC1CCOCC1)C(=O)CC1C(=O)NCCN1Cc1cccc(Oc2ccccc2)c1 (centres undefined) returned ALDH1A1 block -5%.
Screening O=C1CC(N2CCCN(C3CC(=O)N(c4ccc(F)cc4)C3=O)CC2)C(=O)N1c1ccc(F)cc1 (centres undefined) returned PNC assembly inh -13, HPGD inh -5% and ALDH1A1 block 13µM*.
`O=C(Nc1ccccc1)C1=C[C@H](c2coc3ccccc3c2=O)C[C@H](OCc2ccc(CO)cc2)O1` gave ALDH1A1 block -7%.
For Cc1cc(OC(=O)c2ccc(S(=O)(=O)N3CCOCC3)cc2)c([N+](=O)[O-])c(=O)[nH]1 the results were ALDH1A1 block -1%.
Screening CCOC(=O)c1cc[nH]c1C returned ALDH1A1 block 5%.
`O=C(CS(=O)(=O)Cc1ccccc1)NCc1ccc2c(c1)OCO2` gave PNC assembly inh 37, HPGD inh -9% and ALDH1A1 block inconclusive.
`COCCOC(=O)C1=C(C)NC2=C(C(=O)CC(C)(C)C2)C1c1ccc(N(C)C)cc1` (centres undefined) gave PNC assembly inh -6, HPGD inh -4% and ALDH1A1 block inconclusive.
For O=C(CN1CCc2ccccc2C1)c1cccs1 the results were PNC assembly inh inconclusive, HPGD inh -22% and ALDH1A1 block 7.9µM*.
`CC(C)C1Cc2c(sc3[nH]c(=S)n(Cc4ccccc4)c(=O)c23)CO1` (centres undefined) gave PNC assembly inh inconclusive, HPGD inh inconclusive and ALDH1A1 block -16%.
S=c1[nH]nc(-c2ccco2)n1-c1ccc(Cl)cc1 was read as ALDH1A1 block -7%.
CC(C)Cn1c2c(c(O)c(C(=O)Nc3ccc(F)cc3)c1=O)CCCC2 was read as PNC assembly inh 17 and ALDH1A1 block inconclusive.
Screening CCOC(=O)N1CCN(CC(=O)Nc2ccc(Oc3ccccc3)cc2)CC1 returned PNC assembly inh -15, HPGD inh -3% and ALDH1A1 block 25µM*.
CCCn1c(=S)[nH]c2ccccc2c1=O was read as ALDH1A1 block 2%.
For CCN(CC)C(=S)Nc1ccc(Cl)c(Cl)c1 the results were PNC assembly inh -16, HPGD inh 1% and ALDH1A1 block 7%.
`COCCOC(=O)C1=C(C)OC(N)=C(C#N)C1c1ccco1` (centres undefined) gave PNC assembly inh -100*, HPGD inh -17% and ALDH1A1 block inconclusive.
For O=C(NCC(c1cccnc1)N1CCOCC1)Nc1ccccc1 (centres undefined) the results were PNC assembly inh inconclusive, HPGD inh -13% and ALDH1A1 block 9%.
For COc1ccc(S(=O)(=O)N2c3cc(Cl)ccc3Oc3nc4ccccc4nc32)cc1 the results were PNC assembly inh -100*, HPGD inh -8% and ALDH1A1 block -15%.
Screening CCOc1nc(NC(=O)NS(=O)(=O)c2cccc(Cl)c2)nc(-c2ccccc2)n1 returned PNC assembly inh 23, HPGD inh -1% and ALDH1A1 block 16%.
